One sequence from PMC7862700, “An all-to-all approach to the identification of sequence-specific readers for epigenetic DNA modifications on cytosine” can be followed below.

Assay in all cases: DAPPL (digital affinity profiling via proximity ligation, sequencing); 10 mM Tris-HCl pH 7.5, 50 mM NaCl, 1 mM DTT, 4% glycerol, room temperature, 30 min; GST-TFs on glutathione beads, 16-mer random dsDNA library, 0.1% formaldehyde crosslink after washing; high values mean tight binding
One test concerns the target T1, FLI1 (Homo sapiens, UniProt Q01543 1-452).
T1 sequence: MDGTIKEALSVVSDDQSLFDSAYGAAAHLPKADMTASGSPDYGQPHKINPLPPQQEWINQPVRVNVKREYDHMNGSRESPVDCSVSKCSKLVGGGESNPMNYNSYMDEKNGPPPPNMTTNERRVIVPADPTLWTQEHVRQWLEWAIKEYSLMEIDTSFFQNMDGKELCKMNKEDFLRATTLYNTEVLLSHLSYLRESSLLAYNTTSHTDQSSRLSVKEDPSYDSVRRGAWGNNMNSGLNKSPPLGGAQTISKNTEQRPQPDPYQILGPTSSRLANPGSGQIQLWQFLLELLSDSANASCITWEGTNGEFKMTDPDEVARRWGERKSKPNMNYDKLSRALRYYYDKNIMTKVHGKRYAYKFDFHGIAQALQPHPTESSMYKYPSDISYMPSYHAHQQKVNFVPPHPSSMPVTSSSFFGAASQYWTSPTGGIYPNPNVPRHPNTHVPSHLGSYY
Conditions: protein: recombinant; tags: N-terminal GST; dsDNA, one strand shown. Summed up: (§1)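 In yeast, human transcription factors were expressed with a GST fusion, then pulled down on glutathione beads and given DNA barcodes. Pooled with a tag-only sample, they were exposed to 200 nmole of a 16-mer random double-stranded DNA library (Tris/NaCl/DTT/glycerol buffer, room temperature, 30 min), washed, crosslinked with 0.1% formaldehyde, proximity-ligated using BsaI/T4 ligase for 1 h at 37 °C, PCR-amplified and read on an Illumina NextSeq500. Each hexamer's frequency of reads for a factor, divided by the matching frequency for the tag-only sample, gives the binding signal.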

The target of a further test is T2, ELK1 (Homo sapiens, UniProt P19419 1-428).
T2 sequence: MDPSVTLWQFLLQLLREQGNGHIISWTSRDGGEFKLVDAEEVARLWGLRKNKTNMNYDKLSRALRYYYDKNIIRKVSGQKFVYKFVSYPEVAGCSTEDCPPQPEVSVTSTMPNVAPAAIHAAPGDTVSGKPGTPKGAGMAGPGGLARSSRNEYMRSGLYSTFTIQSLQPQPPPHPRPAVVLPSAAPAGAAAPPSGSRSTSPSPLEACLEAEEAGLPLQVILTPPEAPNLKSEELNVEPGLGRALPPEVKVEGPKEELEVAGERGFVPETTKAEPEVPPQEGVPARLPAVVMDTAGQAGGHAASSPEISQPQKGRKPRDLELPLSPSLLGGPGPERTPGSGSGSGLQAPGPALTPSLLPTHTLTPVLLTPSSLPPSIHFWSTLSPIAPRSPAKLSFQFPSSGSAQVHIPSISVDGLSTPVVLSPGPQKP
Particulars: protein: recombinant; tags: N-terminal GST; dsDNA, one strand shown. Summed up: as §1

The target of the next test is T3, GABPA (Homo sapiens, UniProt Q06546 1-454).
T3 sequence: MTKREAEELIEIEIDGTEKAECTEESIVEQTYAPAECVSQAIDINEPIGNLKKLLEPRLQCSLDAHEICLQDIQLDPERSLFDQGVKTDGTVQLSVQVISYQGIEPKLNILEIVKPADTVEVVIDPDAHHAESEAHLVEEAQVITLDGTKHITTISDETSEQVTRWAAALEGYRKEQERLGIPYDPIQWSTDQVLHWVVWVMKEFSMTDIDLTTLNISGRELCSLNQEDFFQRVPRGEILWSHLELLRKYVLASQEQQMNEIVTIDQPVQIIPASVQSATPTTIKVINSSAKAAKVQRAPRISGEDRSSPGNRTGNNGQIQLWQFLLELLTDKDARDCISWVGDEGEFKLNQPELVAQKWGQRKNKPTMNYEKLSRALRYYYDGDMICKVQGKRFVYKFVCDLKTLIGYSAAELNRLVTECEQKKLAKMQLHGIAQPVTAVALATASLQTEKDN
Conditions: protein: recombinant; tags: N-terminal GST; dsDNA, one strand shown. Summed up: as §1

For a further test, the target named is T4, ERG (Homo sapiens, UniProt P11308 1-479).
T4 sequence: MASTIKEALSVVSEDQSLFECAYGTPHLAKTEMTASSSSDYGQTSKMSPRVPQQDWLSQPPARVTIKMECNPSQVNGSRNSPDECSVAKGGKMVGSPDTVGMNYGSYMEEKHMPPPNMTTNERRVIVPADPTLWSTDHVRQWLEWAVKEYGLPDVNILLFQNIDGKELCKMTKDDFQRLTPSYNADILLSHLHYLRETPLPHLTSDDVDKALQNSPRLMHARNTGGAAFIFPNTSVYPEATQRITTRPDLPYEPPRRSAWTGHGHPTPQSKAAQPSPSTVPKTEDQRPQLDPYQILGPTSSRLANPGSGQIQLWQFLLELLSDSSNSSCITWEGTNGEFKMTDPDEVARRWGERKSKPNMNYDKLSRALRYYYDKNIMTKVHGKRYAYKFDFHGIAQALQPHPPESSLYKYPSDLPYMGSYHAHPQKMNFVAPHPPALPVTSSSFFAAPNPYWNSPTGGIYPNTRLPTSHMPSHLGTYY
Conditions: protein: recombinant; tags: N-terminal GST; dsDNA, one strand shown. Summed up:
as §1

The next test deals with ELF1 (Homo sapiens, UniProt P32519 1-619). Conditions: protein: recombinant; tags: N-terminal GST; dsDNA, one strand shown. Summed up:
as §1

The target of the next test is T5, EHF (Homo sapiens, UniProt Q9NZC4 1-300).
T5 sequence: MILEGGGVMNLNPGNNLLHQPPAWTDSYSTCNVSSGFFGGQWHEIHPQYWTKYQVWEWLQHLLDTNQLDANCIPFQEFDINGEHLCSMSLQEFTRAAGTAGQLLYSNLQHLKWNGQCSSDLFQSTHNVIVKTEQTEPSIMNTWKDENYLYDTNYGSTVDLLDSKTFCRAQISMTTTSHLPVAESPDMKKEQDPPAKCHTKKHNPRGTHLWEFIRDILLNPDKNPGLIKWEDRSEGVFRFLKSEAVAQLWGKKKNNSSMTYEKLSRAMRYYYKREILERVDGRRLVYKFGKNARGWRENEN
Conditions: protein: recombinant; tags: N-terminal GST; dsDNA, one strand shown. In short, it runs like this:
as §1

Another test has as its target SPI1 (Homo sapiens, UniProt P17947 1-270). Particulars: protein: recombinant; tags: N-terminal GST; dsDNA, one strand shown. In short, it runs like this:
as §1

The next test deals with SPIB (Homo sapiens, UniProt Q01892 1-262). Particulars: protein: recombinant; tags: N-terminal GST; dsDNA, one strand shown. Summed up: as §1
Sequence of SPIB (Q01892 whole entry): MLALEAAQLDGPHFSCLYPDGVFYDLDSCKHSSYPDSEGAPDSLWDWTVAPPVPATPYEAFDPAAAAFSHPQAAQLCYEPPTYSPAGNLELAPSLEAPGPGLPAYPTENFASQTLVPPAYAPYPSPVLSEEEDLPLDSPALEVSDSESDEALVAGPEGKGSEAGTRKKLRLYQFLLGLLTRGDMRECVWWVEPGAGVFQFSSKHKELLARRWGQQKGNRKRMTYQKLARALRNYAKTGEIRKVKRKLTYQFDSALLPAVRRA
The target of a further test is T6, ELK3 (Homo sapiens, UniProt P41970 1-407).
T6 sequence: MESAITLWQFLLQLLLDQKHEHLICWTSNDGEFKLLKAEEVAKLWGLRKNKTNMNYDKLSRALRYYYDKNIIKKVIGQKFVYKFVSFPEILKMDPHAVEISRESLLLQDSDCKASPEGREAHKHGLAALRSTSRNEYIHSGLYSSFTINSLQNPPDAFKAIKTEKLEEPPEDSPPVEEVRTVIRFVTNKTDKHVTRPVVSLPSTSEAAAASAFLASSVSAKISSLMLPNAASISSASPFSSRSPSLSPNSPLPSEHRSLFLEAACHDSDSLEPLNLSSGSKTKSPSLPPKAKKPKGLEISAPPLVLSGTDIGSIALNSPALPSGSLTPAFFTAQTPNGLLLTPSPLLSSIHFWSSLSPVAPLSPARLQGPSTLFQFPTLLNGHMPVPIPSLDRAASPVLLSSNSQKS
Conditions: protein: recombinant; tags: N-terminal GST; dsDNA, one strand shown. Summed up:
as §1

A further test has as its target T7, FEV (Homo sapiens, UniProt Q99581 1-238).
T7 sequence: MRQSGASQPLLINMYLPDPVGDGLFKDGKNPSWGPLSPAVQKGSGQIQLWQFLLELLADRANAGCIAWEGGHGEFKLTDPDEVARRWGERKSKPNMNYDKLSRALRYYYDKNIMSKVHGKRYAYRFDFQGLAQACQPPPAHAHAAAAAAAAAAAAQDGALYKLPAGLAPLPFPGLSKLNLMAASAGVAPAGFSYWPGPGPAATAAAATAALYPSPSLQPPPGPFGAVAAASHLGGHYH
Particulars: protein: recombinant; tags: N-terminal GST; dsDNA, one strand shown. In short, it runs like this: as §1

Another test concerns the target ETV5 (Homo sapiens, UniProt P41161 1-510). Particulars: protein: recombinant; tags: N-terminal GST; dsDNA, one strand shown. Summed up:
as §1

For a further test, the target named is HSF1 (Homo sapiens, UniProt Q00613 1-529). Conditions: protein: recombinant; tags: N-terminal GST; chain copies: 3; dsDNA, one strand shown. In short, it runs like this: as §1
Sequence of HSF1 (Q00613 whole entry): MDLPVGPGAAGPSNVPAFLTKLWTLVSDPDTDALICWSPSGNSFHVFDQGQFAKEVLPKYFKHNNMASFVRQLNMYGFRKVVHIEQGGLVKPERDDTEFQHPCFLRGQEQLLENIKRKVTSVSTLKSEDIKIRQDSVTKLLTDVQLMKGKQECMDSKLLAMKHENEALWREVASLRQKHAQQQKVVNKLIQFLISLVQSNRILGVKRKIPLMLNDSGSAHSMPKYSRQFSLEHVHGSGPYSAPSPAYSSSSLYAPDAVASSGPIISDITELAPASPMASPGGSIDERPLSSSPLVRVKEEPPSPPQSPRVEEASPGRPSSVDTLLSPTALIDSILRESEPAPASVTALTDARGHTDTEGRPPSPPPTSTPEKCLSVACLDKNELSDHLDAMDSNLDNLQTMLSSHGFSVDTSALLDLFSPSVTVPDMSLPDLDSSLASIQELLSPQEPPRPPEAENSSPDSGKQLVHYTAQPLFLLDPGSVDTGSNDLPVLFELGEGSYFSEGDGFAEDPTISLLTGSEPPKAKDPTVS
A further test concerns the target T8, SPIC (Homo sapiens, UniProt Q8N5J4 1-248).
T8 sequence: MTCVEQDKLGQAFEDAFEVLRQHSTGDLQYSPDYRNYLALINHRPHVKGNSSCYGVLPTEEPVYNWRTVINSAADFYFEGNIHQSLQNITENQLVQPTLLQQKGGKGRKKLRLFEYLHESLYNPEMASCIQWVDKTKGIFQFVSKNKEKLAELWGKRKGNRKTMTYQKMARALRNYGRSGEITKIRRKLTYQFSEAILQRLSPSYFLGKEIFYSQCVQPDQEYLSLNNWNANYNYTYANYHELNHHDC
Conditions: protein: recombinant; tags: N-terminal GST; dsDNA, one strand shown. Summed up: as §1

The next test has as its target ELF4 (Homo sapiens, UniProt Q99607 1-663). Particulars: protein: recombinant; tags: N-terminal GST; dsDNA, one strand shown. Summed up: as §1
Another test concerns the target T9, ELK4 (Homo sapiens, UniProt P28324-2 1-405).
T9 sequence: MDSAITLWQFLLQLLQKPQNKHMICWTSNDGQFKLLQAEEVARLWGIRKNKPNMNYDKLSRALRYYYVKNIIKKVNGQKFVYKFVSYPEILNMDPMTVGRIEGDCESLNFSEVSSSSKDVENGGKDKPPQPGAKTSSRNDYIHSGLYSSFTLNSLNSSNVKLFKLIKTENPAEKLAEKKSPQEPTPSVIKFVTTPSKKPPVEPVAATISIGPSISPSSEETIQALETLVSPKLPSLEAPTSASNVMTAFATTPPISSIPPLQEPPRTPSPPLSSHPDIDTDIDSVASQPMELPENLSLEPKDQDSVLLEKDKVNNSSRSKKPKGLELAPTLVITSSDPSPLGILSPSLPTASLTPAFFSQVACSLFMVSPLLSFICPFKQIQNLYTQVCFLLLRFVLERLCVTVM
Conditions: protein: recombinant; tags: N-terminal GST; dsDNA, one strand shown. Summed up:
as §1

The target of the next test is T10, ETV2 (Homo sapiens, UniProt O00321 1-342).
T10 sequence: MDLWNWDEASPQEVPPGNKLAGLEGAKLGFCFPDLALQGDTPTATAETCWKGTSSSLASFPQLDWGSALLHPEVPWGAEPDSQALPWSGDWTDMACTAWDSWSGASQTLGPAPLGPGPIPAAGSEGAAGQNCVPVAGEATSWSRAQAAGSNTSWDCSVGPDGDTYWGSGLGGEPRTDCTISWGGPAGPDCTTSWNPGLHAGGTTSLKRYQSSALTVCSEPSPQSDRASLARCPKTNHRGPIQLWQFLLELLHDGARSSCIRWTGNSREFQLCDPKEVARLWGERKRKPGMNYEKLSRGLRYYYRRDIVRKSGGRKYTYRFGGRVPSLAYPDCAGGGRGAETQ
Particulars: protein: recombinant; tags: N-terminal GST; dsDNA, one strand shown. In short, it runs like this: as §1

A further test concerns the target T11, ELF3 (Homo sapiens, UniProt P78545 1-371).
T11 sequence: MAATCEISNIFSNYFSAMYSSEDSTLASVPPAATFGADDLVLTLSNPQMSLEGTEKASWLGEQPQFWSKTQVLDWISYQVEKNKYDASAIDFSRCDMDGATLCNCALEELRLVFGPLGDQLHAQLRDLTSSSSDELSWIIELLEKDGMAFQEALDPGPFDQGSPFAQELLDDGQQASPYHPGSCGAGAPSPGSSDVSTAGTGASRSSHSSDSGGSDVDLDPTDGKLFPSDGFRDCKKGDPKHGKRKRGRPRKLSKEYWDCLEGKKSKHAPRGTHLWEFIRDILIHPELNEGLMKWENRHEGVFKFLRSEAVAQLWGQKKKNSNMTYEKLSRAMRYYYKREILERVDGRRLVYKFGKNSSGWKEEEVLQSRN
Conditions: protein: recombinant; tags: N-terminal GST; dsDNA, one strand shown. Summed up: as §1

The target in a further test is CRX (Homo sapiens, UniProt O43186 1-299). Particulars: protein: recombinant; tags: N-terminal GST; dsDNA, one strand shown. Summed up:
as §1

In the next test the target is ETV1 (Homo sapiens, UniProt P50549 1-477). Conditions: protein: recombinant; tags: N-terminal GST; dsDNA, one strand shown. In short, it runs like this:
as §1

Sequence of ELF4 (Q99607 whole entry): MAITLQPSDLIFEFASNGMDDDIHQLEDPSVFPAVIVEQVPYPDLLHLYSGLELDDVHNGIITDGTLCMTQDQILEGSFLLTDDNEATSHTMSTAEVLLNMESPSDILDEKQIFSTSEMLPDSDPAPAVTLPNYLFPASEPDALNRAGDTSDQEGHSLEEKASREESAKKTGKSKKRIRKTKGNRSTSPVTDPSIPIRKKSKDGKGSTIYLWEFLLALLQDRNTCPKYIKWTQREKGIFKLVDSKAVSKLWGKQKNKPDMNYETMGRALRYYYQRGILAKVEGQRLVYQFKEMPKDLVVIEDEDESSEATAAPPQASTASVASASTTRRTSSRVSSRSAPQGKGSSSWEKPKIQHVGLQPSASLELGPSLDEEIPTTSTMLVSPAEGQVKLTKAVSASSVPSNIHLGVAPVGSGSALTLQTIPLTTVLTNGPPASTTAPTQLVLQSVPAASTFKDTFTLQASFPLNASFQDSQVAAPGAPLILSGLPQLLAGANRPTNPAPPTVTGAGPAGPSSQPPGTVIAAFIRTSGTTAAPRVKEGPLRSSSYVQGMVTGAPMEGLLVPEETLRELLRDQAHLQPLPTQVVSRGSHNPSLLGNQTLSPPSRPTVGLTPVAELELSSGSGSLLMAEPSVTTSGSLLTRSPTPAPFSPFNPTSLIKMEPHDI
Sequence of ETV1 (P50549 whole entry): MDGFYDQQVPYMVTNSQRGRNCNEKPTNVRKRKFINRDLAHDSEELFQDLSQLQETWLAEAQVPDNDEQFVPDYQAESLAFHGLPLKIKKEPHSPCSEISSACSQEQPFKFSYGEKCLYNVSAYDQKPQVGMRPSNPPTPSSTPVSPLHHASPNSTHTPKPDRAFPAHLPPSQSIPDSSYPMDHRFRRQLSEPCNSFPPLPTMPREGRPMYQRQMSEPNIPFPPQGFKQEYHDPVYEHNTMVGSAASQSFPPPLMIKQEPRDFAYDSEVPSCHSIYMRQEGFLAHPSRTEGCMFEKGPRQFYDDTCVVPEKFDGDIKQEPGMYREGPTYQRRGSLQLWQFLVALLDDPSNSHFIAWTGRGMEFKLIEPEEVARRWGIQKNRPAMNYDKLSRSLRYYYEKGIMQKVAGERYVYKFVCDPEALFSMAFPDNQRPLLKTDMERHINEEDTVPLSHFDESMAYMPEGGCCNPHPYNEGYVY
Sequence of ETV5 (P41161 whole entry): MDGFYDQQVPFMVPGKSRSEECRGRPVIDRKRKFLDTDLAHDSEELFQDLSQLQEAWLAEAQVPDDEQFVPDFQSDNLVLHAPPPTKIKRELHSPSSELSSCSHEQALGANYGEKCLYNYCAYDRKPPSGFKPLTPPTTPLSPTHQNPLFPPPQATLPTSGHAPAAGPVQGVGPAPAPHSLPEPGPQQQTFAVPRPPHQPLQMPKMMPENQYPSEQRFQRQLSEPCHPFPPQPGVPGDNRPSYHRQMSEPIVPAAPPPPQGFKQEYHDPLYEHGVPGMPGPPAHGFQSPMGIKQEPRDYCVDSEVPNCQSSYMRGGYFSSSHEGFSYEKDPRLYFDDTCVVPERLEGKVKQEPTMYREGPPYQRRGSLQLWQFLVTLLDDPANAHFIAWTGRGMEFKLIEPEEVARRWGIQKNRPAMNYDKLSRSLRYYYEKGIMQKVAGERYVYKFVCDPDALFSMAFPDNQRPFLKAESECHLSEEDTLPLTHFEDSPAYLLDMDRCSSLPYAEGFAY
Sequence of CRX (O43186 whole entry): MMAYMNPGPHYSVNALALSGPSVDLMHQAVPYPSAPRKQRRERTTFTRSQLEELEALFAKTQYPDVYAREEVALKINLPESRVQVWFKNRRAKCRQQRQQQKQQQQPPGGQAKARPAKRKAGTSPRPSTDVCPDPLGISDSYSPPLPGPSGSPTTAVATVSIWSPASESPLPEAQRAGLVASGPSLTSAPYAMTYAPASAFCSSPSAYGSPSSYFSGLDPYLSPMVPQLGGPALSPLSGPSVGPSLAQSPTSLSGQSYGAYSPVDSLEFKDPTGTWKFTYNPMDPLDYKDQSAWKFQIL
Sequence of ELF1 (P32519 whole entry): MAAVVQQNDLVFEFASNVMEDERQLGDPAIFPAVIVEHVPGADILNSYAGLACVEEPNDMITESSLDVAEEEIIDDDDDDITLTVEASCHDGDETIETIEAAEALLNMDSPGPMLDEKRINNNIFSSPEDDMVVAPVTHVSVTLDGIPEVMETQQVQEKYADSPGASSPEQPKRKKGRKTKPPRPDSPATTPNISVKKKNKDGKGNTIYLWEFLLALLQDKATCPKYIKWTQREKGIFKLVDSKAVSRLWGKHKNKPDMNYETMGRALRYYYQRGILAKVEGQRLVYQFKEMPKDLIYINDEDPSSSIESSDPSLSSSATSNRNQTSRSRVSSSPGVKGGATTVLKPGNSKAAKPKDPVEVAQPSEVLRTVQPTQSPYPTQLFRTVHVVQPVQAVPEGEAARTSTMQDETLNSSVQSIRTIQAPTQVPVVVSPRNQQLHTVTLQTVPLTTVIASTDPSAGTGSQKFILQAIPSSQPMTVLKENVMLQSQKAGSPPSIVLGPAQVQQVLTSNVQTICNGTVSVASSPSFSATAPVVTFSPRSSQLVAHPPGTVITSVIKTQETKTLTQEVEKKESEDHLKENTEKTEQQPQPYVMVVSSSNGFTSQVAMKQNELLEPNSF

Turning to TATATG, the binding signal in the test with FLI1 is 1.28 fold enrichment (6-mer frequency, TF over GST control); with ELK1, 1.38 fold enrichment (6-mer frequency, TF over GST control); with GABPA it was 1.3 fold enrichment (6-mer frequency, TF over GST control); in the test with ERG, 1.36 fold enrichment (6-mer frequency, TF over GST control); with ELF1, 1.43 fold enrichment (6-mer frequency, TF over GST control); with EHF it was 1.34 fold enrichment (6-mer frequency, TF over GST control). In addition, the binding signal is 1.41 fold enrichment (6-mer frequency, TF over GST control) with SPI1; 1.36 fold enrichment (6-mer frequency, TF over GST control) with SPIB; 1.38 fold enrichment (6-mer frequency, TF over GST control) with ELK3; 1.33 fold enrichment (6-mer frequency, TF over GST control) with FEV; 1.34 fold enrichment (6-mer frequency, TF over GST control) with ETV5; 1.28 fold enrichment (6-mer frequency, TF over GST control) in the test with HSF1. In addition, the binding signal in the test with SPIC is 1.47 fold enrichment (6-mer frequency, TF over GST control); with ELF4 it was 1.31 fold enrichment (6-mer frequency, TF over GST control); in the test with ELK4, 1.65 fold enrichment (6-mer frequency, TF over GST control); with ETV2 it was 1.25 fold enrichment (6-mer frequency, TF over GST control); with ELF3 it was 1.46 fold enrichment (6-mer frequency, TF over GST control); with CRX, 1.44 fold enrichment (6-mer frequency, TF over GST control). Further, the binding signal with ETV1 is 1.33 fold enrichment (6-mer frequency, TF over GST control).
